Data taken from PubChem BioAssay AID1851 (National Center for Advancing Translational Sciences (NCATS), 2009).
Among all 16,000 compounds or so, about 4,000 (25%) were called active. About 26% were inconclusive and are not listed. The call rests on the fitted dose curve; in most records, active means well fitted curve in the direction sought with a large enough effect; inconclusive means small, poorly fitted or top-dose-only effect, or effect the other way; inactive means no such curve, though single readings can be large or run the other way. These entries were drawn from the full list. Square brackets hold non-standard residues; d marks the D form. Peptide text beside a SMILES is read from it.

Each molecule was assayed against Cytochrome P450 2C9 (Homo sapiens) (UniProt P11712) (assay: Cytochrome panel assay with activity outcomes). Conditions: recombinant CYP, pro-luciferin dealkylation, luminescence, p450-cyp2c9; series mostly up to 57.1 µM; activity, negative = inhibition: at the top concentration.
Cytochrome P450 2C9 (Homo sapiens), sequence (P11712 whole entry, looked up): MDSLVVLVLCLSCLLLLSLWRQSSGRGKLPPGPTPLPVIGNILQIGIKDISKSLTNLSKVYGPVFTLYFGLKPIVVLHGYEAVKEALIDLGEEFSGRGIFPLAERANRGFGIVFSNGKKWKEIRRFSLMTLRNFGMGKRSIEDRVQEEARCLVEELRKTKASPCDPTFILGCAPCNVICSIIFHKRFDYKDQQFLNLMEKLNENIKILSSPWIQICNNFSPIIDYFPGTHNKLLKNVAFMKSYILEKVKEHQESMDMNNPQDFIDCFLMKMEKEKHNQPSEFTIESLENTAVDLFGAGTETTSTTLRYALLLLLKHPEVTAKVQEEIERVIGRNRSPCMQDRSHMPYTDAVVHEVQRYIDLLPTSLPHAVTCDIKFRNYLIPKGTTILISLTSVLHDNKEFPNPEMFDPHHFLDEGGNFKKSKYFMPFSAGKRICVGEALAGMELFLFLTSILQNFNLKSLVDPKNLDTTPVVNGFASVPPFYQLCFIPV
On the % scale 0 is the no-effect control and ±100 the full control effect.

AC50, active:
Clc1ccc(COC(Cn2ccnc2)c2ccc(Cl)cc2Cl)c(Cl)c1 (centres undefined) 0.316 µM
Cc1cc(OC(=O)c2ccc(Cl)cc2)cc(=O)n1C 25.1 µM
CCC(C)c1ccc(Nc2ncccc2C#N)cc1 (centres undefined) 17.8 µM
CCn1c(SCc2nc3ccccc3[nH]2)nnc1-c1ccc(OC)cc1 12.6 µM
O=C(Oc1ccccc1)N1CCC[C@@]2(CCN(c3ccncc3)C2)C1 10 µM
O=C(c1ccc(F)cc1)C1CCN(C(=S)Nc2ccccc2)CC1 8.91 µM
CC(=O)Nc1ccc(-c2nnc(SCC(=O)c3ccc4c(c3)Cc3ccccc3-4)n2C)cc1 12.6 µM
N#C/C(=C\Nc1ccccn1)C(=O)c1ccco1 3.16 µM
COC(=O)CSC(C(=O)Nc1ccc(C)c(C)c1)c1ccccc1 (centres undefined) 1.78 µM
O=C(c1ccc(Br)cc1)c1cc([N+](=O)[O-])ccc1N1CCCCC1 2.51 µM
Cc1nc2c(C(=O)N3CCOCC3)cnn2c(C)c1Cc1ccc(Cl)cc1 7.94 µM
CC1CCCC(n2c(=S)[nH]c3ccccc3c2=O)C1C (centres undefined) 3.55 µM
CCOc1cc(/C=N/NC(=O)COc2cccc(C)c2)ccc1OC(=O)c1cccs1 3.16 µM
CC1=C(C(=O)OCc2ccccc2)C(c2ccc(Cl)cc2)NC(=O)N1CCCCCC(=O)O (centres undefined) 12.6 µM
C(=N\N1CCN(C2c3ccccc3-c3ccccc32)CC1)/c1cccnc1 0.2 µM
O=c1ccn(-c2cccc(C(F)(F)F)c2)nc1-c1ccn(-c2ccccc2F)n1 10 µM
Fc1ccc(NC(=S)NCCc2ccccc2)c(F)c1F 5.01 µM
CC(C)OC(=O)C(C#N)c1nc2ccccc2nc1N1CCN(Cc2ccccc2)CC1 (centres undefined) 2.82 µM

activity, negative = inhibition, inactive:
COc1ccc(C(=O)Nc2ccc3c(c2)nc(CN2CCN(C(C)=O)CC2)n3C)cc1 -29%
C=CCn1c(-c2cccn(Cc3ccccc3)c2=O)n[nH]c1=S -28.8%
c1ccc(C2=NN[C@@H]3c4ccccc4-c4ccccc4N3C2)cc1 6.37% [at 11.4 µM]
COc1ccccc1CNCCCCCCNCCCCCCCCNCCCCCCNCc1ccccc1OC 5.66%
CCC(=O)Nc1ccc(C(=O)NNC(=O)c2cccs2)cc1 11.9%
COc1ccc(C(=O)N2CCC3(CCCN(C)C3)CC2)cc1 -17.7%
N[C@H](CO)C(=O)NCC(=O)O (H-[dS]-Gly-OH) 7.87% [at 11.4 µM]
CCN1CNC(=S)N(c2cc(C)ccc2C)C1 0.18%
COc1ccc(-c2nc3cnc(N4CCN(C)CC4)nc3n(Cc3cccs3)c2=O)cc1 10.4%
O=C(c1cc(C(F)(F)F)cc(C(F)(F)F)c1)N1CCC2(CC1)CCN(c1ccccn1)CC2 9.59%
O=C(c1cnccn1)N1CCC2(CC1)CN(c1ccccn1)C2 3.85%
CS(=O)(=O)N1CCC2(CCN(C(=O)Nc3cccc(C#N)c3)CC2)CC1 -1.38%
CCn1c(C)cc(/C=C2\NC(=O)N(Cc3ccc(Cl)cc3)C2=O)c1C -25.1%
C=CCN(CC=C)C(=S)Nc1ccccc1 -11.8%
Cc1ccccc1N1CCN(S(=O)(=O)C[C@@]23CC[C@H](C[C@H]2NC(=O)[C@@H](N)CCS(C)(=O)=O)C3(C)C)CC1 8.89%
CCCOc1ccc(/C=C/C(=O)Nc2ccc([N+](=O)[O-])cc2C)cc1OC 3.29%
OCCN1CCN(C(=S)c2ccc(Br)cc2)CC1 4.83%
O=C(O)[C@@H](c1ccccc1)[C@@H](C(=O)O)c1ccccc1 0.327% [at 11.4 µM]
Cc1cnc(CNc2ccnc(-c3ccccc3C)n2)cn1 11.5% [at 2.29 µM]
COc1cc(CNCc2cccs2)ccc1OCC(=O)NC(C)(C)C -12.4%
O=C1NC(c2ccccc2)=NC1(NS(=O)(=O)c1ccccc1)C(F)(F)F (centres undefined) -1.05%
NCCS(=O)O 8.02%
Oc1cc2c(cc1O)[C@H](c1ccccc1)CNCC2 -1.38%
[Cu].[O-]/N=C1/C(=[OH+])Nc2ccccc21.[O-]Nc1c(O)[nH]c2ccccc12 -2.92% [at 11.4 µM]
Cc1ccc(CCN2CC(C(=O)NCCN3CCCCCC3)CC2=O)cc1 (centres undefined) -28.6%
O=c1cnc2cnc(N3CCOCC3)nc2n1C1CC1 -8.29%
Cc1ccccc1/C=N\NC(=O)c1csnn1 -21.1%
O=C(CCNC(=O)Cn1ccc2ccccc2c1=O)NCCCN1CCN(c2ccc(F)cc2)CC1 -10.9%
COc1cc2c3cc1Oc1c(OC)c(OC)cc4c1[C@@H](Cc1ccc(O)c(c1)Oc1ccc(cc1)C[C@@H]3N(C)CC2)CN(C)C4 -25.3% [at 11.4 µM]
Cn1c(=O)c(-c2ccccc2)nc2cncnc21 5.36%
N#Cc1ccc(C(=O)Nc2ccc(N3CCN(C(=O)c4ccco4)CC3)cc2)c(F)c1 -19.7%
